The values below come from paper PMC7862700, “An all-to-all approach to the identification of sequence-specific readers for epigenetic DNA modifications on cytosine”.

Common to all, as to assay: DAPPL (digital affinity profiling via proximity ligation, sequencing); 10 mM Tris-HCl pH 7.5, 50 mM NaCl, 1 mM DTT, 4% glycerol, room temperature, 30 min; GST-TFs on glutathione beads, 16-mer random dsDNA library, 0.1% formaldehyde crosslink after washing; high values mean tight binding
The target of one assay is T1, FEV (Homo sapiens, UniProt Q99581 1-238).
T1 sequence: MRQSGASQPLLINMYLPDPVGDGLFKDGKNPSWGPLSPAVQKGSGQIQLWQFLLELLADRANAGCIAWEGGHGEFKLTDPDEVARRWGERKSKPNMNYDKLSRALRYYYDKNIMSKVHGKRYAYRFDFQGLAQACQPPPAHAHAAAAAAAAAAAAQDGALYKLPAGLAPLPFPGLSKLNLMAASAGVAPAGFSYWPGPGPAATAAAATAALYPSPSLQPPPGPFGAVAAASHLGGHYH
Conditions: protein: recombinant; tags: N-terminal GST; dsDNA, one strand shown. An outline of the steps: (§1)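 Pools were built from human transcription factors expressed in yeast as GST fusions, captured on glutathione beads and DNA-barcoded, along with a tag-only sample. Incubation with 200 nmole of a 16-mer random double-stranded DNA library lasted 30 min at room temperature in Tris/NaCl/DTT/glycerol buffer, and was followed by washing, 0.1% formaldehyde crosslinking, proximity ligation, PCR amplification and Illumina NextSeq500 sequencing. Binding signal is the quotient of each hexamer's read frequency for a factor and its frequency for the tag-only sample.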

The next assay has as its target ETV5 (Homo sapiens, UniProt P41161 1-510). The settings on record: protein: recombinant; tags: N-terminal GST; dsDNA, one strand shown. An outline of the steps:
as §1

The next assay has as its target HSF1 (Homo sapiens, UniProt Q00613 1-529). Conditions: protein: recombinant; tags: N-terminal GST; chain copies: 3; dsDNA, one strand shown. A digest of the protocol:
as §1

In a further assay the target is T2, SPIC (Homo sapiens, UniProt Q8N5J4 1-248).
T2 sequence: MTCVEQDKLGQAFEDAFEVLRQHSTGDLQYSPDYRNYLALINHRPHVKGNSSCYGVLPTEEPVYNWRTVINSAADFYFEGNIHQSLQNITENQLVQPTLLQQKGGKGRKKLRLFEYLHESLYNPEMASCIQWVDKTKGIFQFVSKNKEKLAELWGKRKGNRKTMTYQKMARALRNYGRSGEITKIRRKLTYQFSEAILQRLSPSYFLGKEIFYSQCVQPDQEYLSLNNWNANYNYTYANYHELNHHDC
Conditions: protein: recombinant; tags: N-terminal GST; dsDNA, one strand shown. An outline of the steps: as §1

The target in another assay is ELF4 (Homo sapiens, UniProt Q99607 1-663). Conditions: protein: recombinant; tags: N-terminal GST; dsDNA, one strand shown. A digest of the protocol:
as §1

A further assay deals with T3, ELK4 (Homo sapiens, UniProt P28324-2 1-405).
T3 sequence: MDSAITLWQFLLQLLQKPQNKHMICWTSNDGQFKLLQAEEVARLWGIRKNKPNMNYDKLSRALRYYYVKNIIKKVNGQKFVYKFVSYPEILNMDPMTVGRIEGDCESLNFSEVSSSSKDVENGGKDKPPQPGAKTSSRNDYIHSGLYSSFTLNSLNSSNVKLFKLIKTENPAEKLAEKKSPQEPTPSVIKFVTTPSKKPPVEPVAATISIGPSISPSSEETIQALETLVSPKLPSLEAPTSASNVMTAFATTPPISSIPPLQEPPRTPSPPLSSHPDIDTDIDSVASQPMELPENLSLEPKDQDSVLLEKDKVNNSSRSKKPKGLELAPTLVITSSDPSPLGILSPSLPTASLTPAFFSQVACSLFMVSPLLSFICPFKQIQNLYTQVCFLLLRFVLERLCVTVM
Conditions: protein: recombinant; tags: N-terminal GST; dsDNA, one strand shown. An outline of the steps:
as §1

The target in another assay is T4, ETV2 (Homo sapiens, UniProt O00321 1-342).
T4 sequence: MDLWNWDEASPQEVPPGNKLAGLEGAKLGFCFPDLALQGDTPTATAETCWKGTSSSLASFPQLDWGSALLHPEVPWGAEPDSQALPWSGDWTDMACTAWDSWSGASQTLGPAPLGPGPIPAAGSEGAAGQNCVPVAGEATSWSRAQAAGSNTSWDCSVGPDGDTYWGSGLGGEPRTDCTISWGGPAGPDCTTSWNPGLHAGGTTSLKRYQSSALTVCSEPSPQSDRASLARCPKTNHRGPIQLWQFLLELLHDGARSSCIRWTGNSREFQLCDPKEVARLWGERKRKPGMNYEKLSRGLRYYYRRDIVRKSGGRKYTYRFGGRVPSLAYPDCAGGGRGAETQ
The settings on record: protein: recombinant; tags: N-terminal GST; dsDNA, one strand shown. An outline of the steps: as §1

Another assay has as its target T5, ELF3 (Homo sapiens, UniProt P78545 1-371).
T5 sequence: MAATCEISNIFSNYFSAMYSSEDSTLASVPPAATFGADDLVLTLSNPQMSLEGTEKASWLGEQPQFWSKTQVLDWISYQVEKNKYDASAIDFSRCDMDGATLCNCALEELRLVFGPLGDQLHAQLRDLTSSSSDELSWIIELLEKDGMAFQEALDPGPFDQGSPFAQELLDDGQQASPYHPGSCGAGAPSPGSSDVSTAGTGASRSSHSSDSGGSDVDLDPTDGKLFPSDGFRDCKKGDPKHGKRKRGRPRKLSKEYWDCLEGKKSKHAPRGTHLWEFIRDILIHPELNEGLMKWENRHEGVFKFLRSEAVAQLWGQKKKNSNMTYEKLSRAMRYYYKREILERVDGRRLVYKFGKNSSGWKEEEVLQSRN
The settings on record: protein: recombinant; tags: N-terminal GST; dsDNA, one strand shown. An outline of the steps: as §1

Another assay has as its target CRX (Homo sapiens, UniProt O43186 1-299). The settings on record: protein: recombinant; tags: N-terminal GST; dsDNA, one strand shown. An outline of the steps:
as §1

For the next assay, the target named is ETV1 (Homo sapiens, UniProt P50549 1-477). Conditions: protein: recombinant; tags: N-terminal GST; dsDNA, one strand shown. An outline of the steps:
as §1

Another assay concerns the target T6, ERF (Homo sapiens, UniProt P50548 1-548).
T6 sequence: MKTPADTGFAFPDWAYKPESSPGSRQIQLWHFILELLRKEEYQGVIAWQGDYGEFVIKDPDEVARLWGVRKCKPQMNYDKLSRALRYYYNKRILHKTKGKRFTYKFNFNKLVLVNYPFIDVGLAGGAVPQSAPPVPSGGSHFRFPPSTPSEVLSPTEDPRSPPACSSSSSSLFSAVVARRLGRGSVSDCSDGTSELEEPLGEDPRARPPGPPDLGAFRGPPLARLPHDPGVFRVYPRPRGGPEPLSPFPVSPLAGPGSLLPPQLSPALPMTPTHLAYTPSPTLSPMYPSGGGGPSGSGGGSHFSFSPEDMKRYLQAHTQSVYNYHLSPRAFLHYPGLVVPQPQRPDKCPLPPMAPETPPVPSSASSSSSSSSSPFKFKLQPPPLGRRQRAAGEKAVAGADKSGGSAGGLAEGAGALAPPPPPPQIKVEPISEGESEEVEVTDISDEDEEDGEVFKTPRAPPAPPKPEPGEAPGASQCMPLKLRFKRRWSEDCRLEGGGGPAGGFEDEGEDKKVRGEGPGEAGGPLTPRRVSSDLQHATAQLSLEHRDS
Conditions: protein: recombinant; tags: N-terminal GST; dsDNA, one strand shown. A digest of the protocol: as §1

The next assay deals with T7, ETV3L (Homo sapiens, UniProt Q6ZN32 1-361).
T7 sequence: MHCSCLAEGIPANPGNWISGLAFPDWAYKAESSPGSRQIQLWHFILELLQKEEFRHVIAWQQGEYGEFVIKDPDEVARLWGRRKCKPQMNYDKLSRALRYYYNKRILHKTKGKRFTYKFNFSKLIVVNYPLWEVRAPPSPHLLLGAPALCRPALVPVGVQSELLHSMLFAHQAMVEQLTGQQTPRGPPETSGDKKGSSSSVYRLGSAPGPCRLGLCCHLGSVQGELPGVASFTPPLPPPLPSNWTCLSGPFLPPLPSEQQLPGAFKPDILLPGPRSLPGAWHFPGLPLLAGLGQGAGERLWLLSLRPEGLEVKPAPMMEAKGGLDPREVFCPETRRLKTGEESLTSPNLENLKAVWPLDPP
Conditions: protein: recombinant; tags: N-terminal GST; dsDNA, one strand shown. A digest of the protocol:
as §1

Another assay deals with T8, ETS2 (Homo sapiens, UniProt P15036 1-469).
T8 sequence: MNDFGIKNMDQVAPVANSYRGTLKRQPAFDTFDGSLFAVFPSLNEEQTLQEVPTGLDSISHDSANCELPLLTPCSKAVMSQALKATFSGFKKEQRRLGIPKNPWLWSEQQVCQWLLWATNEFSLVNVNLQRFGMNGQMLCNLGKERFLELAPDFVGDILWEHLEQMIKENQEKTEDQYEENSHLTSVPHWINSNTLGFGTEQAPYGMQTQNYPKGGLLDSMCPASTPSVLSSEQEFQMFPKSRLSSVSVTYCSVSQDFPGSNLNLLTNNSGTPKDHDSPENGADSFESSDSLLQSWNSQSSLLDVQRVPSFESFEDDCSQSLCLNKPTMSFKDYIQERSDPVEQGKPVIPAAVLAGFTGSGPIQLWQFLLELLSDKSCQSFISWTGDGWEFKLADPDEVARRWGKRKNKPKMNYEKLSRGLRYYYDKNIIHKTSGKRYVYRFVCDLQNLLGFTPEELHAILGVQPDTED
Conditions: protein: recombinant; tags: N-terminal GST; dsDNA, one strand shown. An outline of the steps: as §1

For another assay, the target named is T9, SPDEF (Homo sapiens, UniProt O95238 1-335).
T9 sequence: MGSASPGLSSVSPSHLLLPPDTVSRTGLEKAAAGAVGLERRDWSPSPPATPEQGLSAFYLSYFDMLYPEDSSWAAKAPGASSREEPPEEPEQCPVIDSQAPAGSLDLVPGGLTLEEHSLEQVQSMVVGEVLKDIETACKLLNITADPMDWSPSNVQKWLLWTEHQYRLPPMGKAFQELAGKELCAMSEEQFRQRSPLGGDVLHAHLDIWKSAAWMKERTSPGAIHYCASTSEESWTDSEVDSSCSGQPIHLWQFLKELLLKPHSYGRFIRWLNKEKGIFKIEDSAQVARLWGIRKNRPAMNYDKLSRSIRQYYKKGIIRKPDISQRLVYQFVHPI
The settings on record: protein: recombinant; tags: N-terminal GST; dsDNA, one strand shown. An outline of the steps: as §1

The target of a further assay is T10, ETV7 (Homo sapiens, UniProt Q9Y603 1-341).
T10 sequence: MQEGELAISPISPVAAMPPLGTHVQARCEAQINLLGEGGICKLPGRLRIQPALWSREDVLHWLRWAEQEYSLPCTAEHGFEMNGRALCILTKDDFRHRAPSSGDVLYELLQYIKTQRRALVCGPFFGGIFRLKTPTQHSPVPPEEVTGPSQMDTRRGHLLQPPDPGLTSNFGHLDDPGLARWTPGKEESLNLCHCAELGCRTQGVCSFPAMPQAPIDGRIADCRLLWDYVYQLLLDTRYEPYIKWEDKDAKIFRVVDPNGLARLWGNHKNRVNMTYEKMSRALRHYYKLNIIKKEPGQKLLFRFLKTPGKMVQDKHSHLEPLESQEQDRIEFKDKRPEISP
Conditions: protein: recombinant; tags: N-terminal GST; dsDNA, one strand shown. An outline of the steps:
as §1

The next assay deals with T11, ELF5 (Homo sapiens, UniProt Q9UKW6-2 1-255).
T11 sequence: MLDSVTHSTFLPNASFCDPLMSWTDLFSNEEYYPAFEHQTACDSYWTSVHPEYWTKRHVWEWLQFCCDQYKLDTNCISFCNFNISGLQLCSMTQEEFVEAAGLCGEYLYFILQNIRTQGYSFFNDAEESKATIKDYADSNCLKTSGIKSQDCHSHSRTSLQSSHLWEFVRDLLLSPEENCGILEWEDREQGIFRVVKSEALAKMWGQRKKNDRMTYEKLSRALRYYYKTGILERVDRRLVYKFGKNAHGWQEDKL
Conditions: protein: recombinant; tags: N-terminal GST; dsDNA, one strand shown. An outline of the steps: as §1

Another assay addresses T12, ETV3 (Homo sapiens, UniProt P41162-2 1-143).
T12 sequence: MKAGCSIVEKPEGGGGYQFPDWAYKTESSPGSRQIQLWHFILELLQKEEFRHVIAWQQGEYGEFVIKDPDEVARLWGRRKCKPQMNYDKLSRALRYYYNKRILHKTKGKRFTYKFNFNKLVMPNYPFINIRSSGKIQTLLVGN
Conditions: protein: recombinant; tags: N-terminal GST; dsDNA, one strand shown. An outline of the steps: as §1

A further assay deals with ETV6 (Homo sapiens, UniProt P41212 1-452). The settings on record: protein: recombinant; tags: N-terminal GST; dsDNA, one strand shown. An outline of the steps: as §1
Sequence of ETV6 (P41212 whole entry): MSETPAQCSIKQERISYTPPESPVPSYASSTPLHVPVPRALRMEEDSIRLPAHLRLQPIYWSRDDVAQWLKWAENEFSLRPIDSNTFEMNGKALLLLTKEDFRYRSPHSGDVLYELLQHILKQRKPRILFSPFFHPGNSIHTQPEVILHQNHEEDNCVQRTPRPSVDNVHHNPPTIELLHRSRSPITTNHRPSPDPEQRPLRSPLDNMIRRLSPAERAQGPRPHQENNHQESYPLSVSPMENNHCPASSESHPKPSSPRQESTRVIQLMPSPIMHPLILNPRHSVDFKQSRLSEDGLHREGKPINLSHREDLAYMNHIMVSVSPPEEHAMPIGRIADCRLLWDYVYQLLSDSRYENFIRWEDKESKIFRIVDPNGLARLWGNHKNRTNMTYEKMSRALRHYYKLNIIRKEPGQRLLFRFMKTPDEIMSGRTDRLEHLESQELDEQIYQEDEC

Sequence of CRX (O43186 whole entry): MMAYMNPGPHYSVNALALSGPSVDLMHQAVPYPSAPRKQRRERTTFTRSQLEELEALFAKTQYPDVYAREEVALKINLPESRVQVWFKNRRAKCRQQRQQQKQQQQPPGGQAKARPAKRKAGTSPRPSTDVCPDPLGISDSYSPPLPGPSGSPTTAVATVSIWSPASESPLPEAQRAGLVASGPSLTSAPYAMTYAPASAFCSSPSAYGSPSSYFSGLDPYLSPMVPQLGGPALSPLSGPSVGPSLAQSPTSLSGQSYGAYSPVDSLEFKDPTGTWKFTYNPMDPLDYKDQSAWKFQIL
Sequence of ETV5 (P41161 whole entry): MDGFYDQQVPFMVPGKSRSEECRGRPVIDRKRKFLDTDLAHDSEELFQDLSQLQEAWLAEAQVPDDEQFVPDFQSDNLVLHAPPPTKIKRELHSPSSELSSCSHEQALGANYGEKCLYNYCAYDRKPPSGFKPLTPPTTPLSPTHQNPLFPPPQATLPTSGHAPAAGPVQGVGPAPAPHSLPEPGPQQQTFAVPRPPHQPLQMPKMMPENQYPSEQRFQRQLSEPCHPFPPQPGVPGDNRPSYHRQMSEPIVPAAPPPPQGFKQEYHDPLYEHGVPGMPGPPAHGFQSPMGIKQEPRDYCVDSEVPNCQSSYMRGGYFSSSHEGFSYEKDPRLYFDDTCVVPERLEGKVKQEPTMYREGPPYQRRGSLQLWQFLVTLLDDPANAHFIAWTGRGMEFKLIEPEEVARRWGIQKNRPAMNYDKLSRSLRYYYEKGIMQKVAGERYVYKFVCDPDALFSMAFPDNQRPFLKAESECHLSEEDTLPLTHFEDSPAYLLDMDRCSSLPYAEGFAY
Sequence of HSF1 (Q00613 whole entry): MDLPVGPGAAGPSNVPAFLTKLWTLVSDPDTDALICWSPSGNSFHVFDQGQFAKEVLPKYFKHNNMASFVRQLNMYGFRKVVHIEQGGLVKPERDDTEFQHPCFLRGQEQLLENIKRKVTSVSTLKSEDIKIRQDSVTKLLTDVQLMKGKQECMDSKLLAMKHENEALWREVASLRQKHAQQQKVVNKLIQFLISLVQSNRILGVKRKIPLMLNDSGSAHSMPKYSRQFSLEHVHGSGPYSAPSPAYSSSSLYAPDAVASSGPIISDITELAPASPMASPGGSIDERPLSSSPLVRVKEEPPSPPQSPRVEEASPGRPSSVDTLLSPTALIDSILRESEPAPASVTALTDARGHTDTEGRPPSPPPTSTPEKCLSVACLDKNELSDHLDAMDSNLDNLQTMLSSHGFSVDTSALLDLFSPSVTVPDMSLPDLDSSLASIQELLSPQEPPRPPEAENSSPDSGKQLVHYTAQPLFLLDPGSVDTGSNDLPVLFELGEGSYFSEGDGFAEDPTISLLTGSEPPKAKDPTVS
Sequence of ETV1 (P50549 whole entry): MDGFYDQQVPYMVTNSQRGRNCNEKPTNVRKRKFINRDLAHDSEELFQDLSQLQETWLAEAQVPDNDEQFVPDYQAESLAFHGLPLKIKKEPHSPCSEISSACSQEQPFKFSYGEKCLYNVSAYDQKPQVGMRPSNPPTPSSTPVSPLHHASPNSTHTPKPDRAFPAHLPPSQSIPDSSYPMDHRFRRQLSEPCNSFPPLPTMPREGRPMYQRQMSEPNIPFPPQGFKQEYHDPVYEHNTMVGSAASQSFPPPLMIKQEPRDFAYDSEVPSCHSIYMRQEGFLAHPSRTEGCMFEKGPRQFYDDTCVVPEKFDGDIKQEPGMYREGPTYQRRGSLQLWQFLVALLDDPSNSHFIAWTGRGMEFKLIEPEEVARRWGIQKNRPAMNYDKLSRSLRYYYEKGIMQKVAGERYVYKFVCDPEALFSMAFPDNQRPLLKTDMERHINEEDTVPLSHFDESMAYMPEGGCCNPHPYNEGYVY
Sequence of ELF4 (Q99607 whole entry): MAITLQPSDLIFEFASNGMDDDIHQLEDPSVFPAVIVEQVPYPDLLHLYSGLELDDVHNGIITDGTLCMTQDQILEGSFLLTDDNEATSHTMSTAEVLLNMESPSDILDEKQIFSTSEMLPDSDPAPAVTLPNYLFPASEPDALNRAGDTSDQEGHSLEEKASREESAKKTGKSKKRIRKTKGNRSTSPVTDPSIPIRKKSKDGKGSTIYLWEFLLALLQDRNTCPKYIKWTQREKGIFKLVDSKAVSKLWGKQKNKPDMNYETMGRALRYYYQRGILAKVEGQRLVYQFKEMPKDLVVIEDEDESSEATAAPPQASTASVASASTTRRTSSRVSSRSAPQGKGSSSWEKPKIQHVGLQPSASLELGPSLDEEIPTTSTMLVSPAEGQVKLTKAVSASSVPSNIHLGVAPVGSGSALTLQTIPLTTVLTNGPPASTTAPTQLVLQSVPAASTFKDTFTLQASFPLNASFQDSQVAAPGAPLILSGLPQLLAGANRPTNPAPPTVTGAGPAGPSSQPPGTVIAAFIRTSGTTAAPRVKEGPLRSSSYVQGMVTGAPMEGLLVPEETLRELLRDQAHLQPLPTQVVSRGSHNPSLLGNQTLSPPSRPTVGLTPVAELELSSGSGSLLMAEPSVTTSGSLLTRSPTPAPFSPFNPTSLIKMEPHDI

On to TCAAAA, for which the binding signal is 1.13 fold enrichment (6-mer frequency, TF over GST control) with FEV; 1.17 fold enrichment (6-mer frequency, TF over GST control) in the assay with ETV5; 1.19 fold enrichment (6-mer frequency, TF over GST control) in the assay with HSF1; 1.24 fold enrichment (6-mer frequency, TF over GST control) with SPIC; 1.22 fold enrichment (6-mer frequency, TF over GST control) with ELF4; 1.25 fold enrichment (6-mer frequency, TF over GST control) with ELK4. For the same sequence, the binding signal is 1.23 fold enrichment (6-mer frequency, TF over GST control) in the assay with ETV2; 1.39 fold enrichment (6-mer frequency, TF over GST control) with ELF3; 1.28 fold enrichment (6-mer frequency, TF over GST control) with CRX; 1.23 fold enrichment (6-mer frequency, TF over GST control) with ETV1; 1.12 fold enrichment (6-mer frequency, TF over GST control) with ERF; 1.18 fold enrichment (6-mer frequency, TF over GST control) with ETV3L. Also, the binding signal with ETS2 is 1.15 fold enrichment (6-mer frequency, TF over GST control); with SPDEF, 1.06 fold enrichment (6-mer frequency, TF over GST control); in the assay with ETV7, 1.22 fold enrichment (6-mer frequency, TF over GST control); with ELF5, 1.11 fold enrichment (6-mer frequency, TF over GST control); in the assay with ETV3 it was 1.15 fold enrichment (6-mer frequency, TF over GST control); with ETV6 it was 1.24 fold enrichment (6-mer frequency, TF over GST control).
